Measured values as given in PubChem BioAssay (NCATS).
Records with an inconclusive call do not appear. Active and inactive are the calls of the source. Unless noted, the call rests on the fitted dose curve; in most records, active means well fitted curve in the direction sought with a large enough effect; inconclusive means small, poorly fitted or top-dose-only effect, or another doubt; inactive means no such curve, though single readings can be large; an effect the other way counts as inactive or inconclusive.

How the values were obtained:
[1] = target: Cytochrome P450 3A4 (Homo sapiens) (UniProt P08684); assay: qHTS Assay for Inhibitors and Substrates of Cytochrome P450 3A4 (AID 884); further: series mostly up to about 57 µM; nearly all actives have a fitted effect of over 50% in size
Sequence of Cytochrome P450 3A4 (Homo sapiens) (P08684 whole entry, looked up): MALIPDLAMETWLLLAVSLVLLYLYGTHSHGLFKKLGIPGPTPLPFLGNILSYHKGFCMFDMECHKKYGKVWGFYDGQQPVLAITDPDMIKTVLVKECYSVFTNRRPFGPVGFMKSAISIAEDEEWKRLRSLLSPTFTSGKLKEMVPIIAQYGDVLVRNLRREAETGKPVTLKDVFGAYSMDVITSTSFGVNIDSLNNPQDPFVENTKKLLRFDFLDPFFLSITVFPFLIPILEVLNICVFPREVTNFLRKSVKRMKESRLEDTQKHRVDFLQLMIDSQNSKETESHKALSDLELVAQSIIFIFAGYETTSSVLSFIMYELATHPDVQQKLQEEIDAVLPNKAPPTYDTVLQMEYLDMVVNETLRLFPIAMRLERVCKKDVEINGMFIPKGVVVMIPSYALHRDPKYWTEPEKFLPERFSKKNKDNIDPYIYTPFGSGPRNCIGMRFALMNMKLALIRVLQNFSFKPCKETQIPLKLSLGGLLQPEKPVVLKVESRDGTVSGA
How it was run: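 Luminescent readout of luciferin produced by CYP3A4 (20 nM) dealkylation of Luciferin-PPXE, 25 uM (its KM). NADPH-driven reaction ran 60 min at RT after 10 min compound preincubation; data scaled to 57 uM ketoconazole as 100% inhibition.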

[2] = MultiTox-Fluor Cytotoxicity Assay - LYMP1-001 - Dead Cells (AID 946); further: potency means the concentration at half of the fitted maximal effect
How it was run: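 LYMP1-001 lymphoblastoid cells (2500/well) treated 16 h at 37 C. Dead-cell protease cleavage of bis-AAF-R110 read at Ex/Em 485/520. Normalized to DMSO and 15 uM tetraoctylammonium bromide; AC50 from Hill fits.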

[3] = Cell Viability - LYMP1-002 - Assay at 16 hr (AID 948)
How it was run: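 Human lymphoblastoid cells (LYMP1-002), 2500/well, were preincubated 5 hr at 37 C, then exposed to compounds for 16 hr at 37 C in complete medium. Cellular ATP was read by CellTiter-Glo luminescence after 30 min at room temperature; AC50 from Hill fits.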

[4] = target: Alpha-galactosidase (Coffea arabica) (UniProt Q42656); assay: Counterscreen for Glucocerebrosidase Inhibitors: qHTS Assay for Coffee Bean alpha-Galactosidase at pH 4.5 (AID 957); further: series mostly up to about 77 µM
Sequence of Alpha-galactosidase (Coffea arabica) (Q42656 whole entry, looked up): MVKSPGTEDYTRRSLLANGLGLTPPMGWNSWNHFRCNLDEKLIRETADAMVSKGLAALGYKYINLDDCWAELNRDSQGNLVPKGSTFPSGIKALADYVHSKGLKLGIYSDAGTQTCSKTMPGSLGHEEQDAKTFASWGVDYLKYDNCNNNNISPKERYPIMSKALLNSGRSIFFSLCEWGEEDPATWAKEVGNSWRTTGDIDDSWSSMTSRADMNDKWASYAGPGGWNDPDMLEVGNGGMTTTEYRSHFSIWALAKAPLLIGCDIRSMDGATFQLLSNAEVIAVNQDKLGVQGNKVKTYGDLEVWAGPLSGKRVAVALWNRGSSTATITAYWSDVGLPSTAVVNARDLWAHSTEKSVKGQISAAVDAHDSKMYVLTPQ
How it was run: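 Enzyme is added first (2 nM final), then compounds titrated from 0.7 nM to 77 uM, then 80 uM 4-methylumbelliferyl alpha-D-galactopyranoside; after 20 min at room temperature a pH 10 NaOH/glycine stop precedes fluorescence reading at 365/440 nm.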

[5] = Cell Viability - LYMP1-003 - Assay at 24 hr (AID 963)
How it was run: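 Cytotoxicity is scored as a concentration-dependent fall in ATP-linked luciferase signal in human lymphoblastoid LYMP1-003 cells treated 24 hr at 37 C in complete culture medium.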

[6] = Cell Viability - LYMP1-003 - Assay at 40 hr (AID 964); further: series mostly up to about 92 µM; nearly all actives have a fitted effect of over 60% in size
How it was run: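 Luminescent ATP signal (CellTiter-Glo) served as the viability read-out after 40 hr compound treatment of human lymphoblastoid LYMP1-003 cells at 37 C. Decreases in ATP were fitted with the Hill equation to give AC50.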

[7] = Cell Viability - LYMP2-005 (AID 967); further: series mostly up to about 92 µM
How it was run: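 CellTiter-Glo luminescence (cellular ATP) read-out; LYMP2-005 lymphoblastoid cells, 2500/well, 5 h pre-incubation, then 24 h compound exposure at 37 C in complete medium. Tetraoctylammonium bromide positive control; AC50 by standard Hill fit.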

[8] = Cell Viability - LYMP2-015 (AID 971); further: nearly all actives have a fitted effect of over 55% in size
How it was run: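 Cells are seeded at 2500 per well and incubated 5 hr at 37 C. Compounds are added across a concentration series for 24 hr at 37 C. CellTiter-Glo is added, and luminescence is read after 30 min at room temperature.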

[9] = Cell Viability - LYMP2-023 (AID 975);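 further: cellular ATP measured by luciferase luminescence as viability proxy; series mostly up to about 92 µM; nearly all actives have a fitted effect of over 55% in size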
How it was run: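 Steps: seed 2500 human lymphoblastoid cells per well, incubate 5 hr at 37 C, add compound for 24 hr at 37 C, add CellTiter-Glo, hold 30 min at room temperature, read luminescence. AC50 derived by Hill modelling.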

[10] = Cell Viability - LYMP2-025 (AID 976); further: series mostly up to about 92 µM
How it was run: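 Acute cytotoxicity is scored as a concentration-dependent fall in intracellular ATP, measured by luciferase luminescence, in human lymphoblastoid LYMP2-025 cells exposed to compound for 24 hours at 37 C. AC50 values come from standard Hill fits.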

[11] = Cell Viability - LYMP2-014 (AID 983); further: series mostly up to about 92 µM; nearly all actives have a fitted effect of over 50% in size
How it was run: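 Cells are plated at 2500/well and left 5 hr at 37 C. Compounds are added across a concentration range and incubated 24 hr at 37 C in complete medium. CellTiter-Glo is added, and luminescence is read after 30 min at room temperature.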

[12] = Cell Viability - LYMP1-002 - Assay at 24 hr (AID 993)
How it was run: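 Acute toxicity is measured as concentration-dependent loss of cellular ATP in a human lymphoblastoid line (Coriell LYMP1-002) after 24 h treatment in complete medium. ATP is quantified by luciferase luminescence and AC50 derived by Hill modelling.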

[13] = Cell Viability - LYMP1-002 - Assay at 40 hr (AID 994); further: nearly all actives have a fitted effect of over 60% in size
How it was run: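 Cells are plated at 2500 per well and rested 5 hr at 37 C. Compounds are added and incubated 40 hr at 37 C. CellTiter-Glo reagent is added for 30 min at room temperature before luminescence is read.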

[14] = target: Alpha-galactosidase (Coffea arabica) (UniProt Q42656); assay: Counterscreen for Glucocerebrosidase Inhibitors: qHTS Assay for Coffee Bean alpha-Galactosidase at pH 5.9 (AID 998)
How it was run: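 Fluorogenic 4-MU substrate hydrolysis, 80 uM substrate and 2 nM coffee bean alpha-galactosidase, pH 5.9 citrate buffer, 20 min at room temperature, then NaOH/glycine stop. Titration 0.7 nM–77 uM, normalized to no-enzyme and enzyme controls, AC50 via Hill equation.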

[15] = qHTS for differential inhibitors of proliferation of Plasmodium falciparum line 7G8 (AID 1815);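 further: potency means the concentration at half of the fitted maximal effect; parasite growth measured after three days of incubation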
[16] = qHTS for differential inhibitors of proliferation of Plasmodium falciparum line GB4 (AID 1816); conditions: Potency: Plasmodium falciparum GB4 proliferation inhibition;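 further: potency means the concentration at half of the fitted maximal effect; parasite growth measured after 72 h incubation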
[17] = qHTS for differential inhibitors of proliferation of Plasmodium falciparum line 3D7 (AID 1876); further: potency means the concentration at half of the fitted maximal effect
[18] = qHTS for differential inhibitors of proliferation of Plasmodium falciparum line D10 (AID 1877);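 further: potency means the concentration at half of the fitted maximal effect; parasites grown with compound for 72 h before DNA staining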
[19] = qHTS for differential inhibitors of proliferation of Plasmodium falciparum line W2 (AID 1883); conditions: Potency: Plasmodium falciparum W2 proliferation inhibition;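 further: potency means the concentration at half of the fitted maximal effect; parasites grown with compound for 72 h before lysis and staining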
[20] = qHTS for differential inhibitors of proliferation of Plasmodium falciparum line HB3 (AID 1886); conditions: Potency: Plasmodium falciparum HB3 proliferation inhibition;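 further: potency means the concentration at half of the fitted maximal effect; parasites grown with compound for 72 h before SYBR Green readout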
[21] = Validation screen for inhibitors of Lassa infection (AID 463096; calls by dose curve)
[22] = Validation screen for small molecules that induce genotoxicity in human embryonic kidney (HEK293T) cells expressing luciferase-tagged ELG1 (AID 493106)
How it was run: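 Cells were dispensed at 2,000 per well, then 23 nL compound or DMSO was pinned in. After 16 hr at 37 °C and 5% CO2, ONE-Glo reagent was added. Luciferase activity was measured following 30 min at room temperature.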

[23] = Inducers of the Endoplasmic Reticulum Stress Response (ERSR) in human glioma: Validation (AID 504836)
How it was run: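 ERSR induction read as luciferase luminescence (Bright-Glo, 10 min at room temperature) in stably transfected human U87-MG glioma cells exposed to compounds for 16 h, using GRP78 as sensor.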

Measured: Potency

CC(=O)[C@H]1CC[C@H]2[C@@H]3CCC4=CC(=O)CC[C@]4(C)[C@H]3CC[C@]12C
inactive: [1] | [3] | [4] | [5] | [6] | [7] | [8] | [9] | [10] | [11] | [12] | [13] | [14] | [21] | [22] | [23]
active: [2] 50.1 µM | [15] 8.91 µM | [16] 12.6 µM | [17] 11.2 µM | [18] 12.6 µM | [19] 7.94 µM | [20] 8.91 µM
